Assay results published in PubChem BioAssay (Tox21).
Records with an inconclusive call do not appear. The source made the active and inactive calls. Unless noted, the call rests on the fitted dose curve; in most records, active means well fitted curve in the direction sought with a large enough effect in the repeat runs; inconclusive means weak or mixed curves; inactive means no such curve, though single readings can be large; an effect the other way counts as inactive or inconclusive.

Columns and labels:
[1] = qHTS assay to identify small molecule agonists of the progesterone receptor (PR) signaling pathway - cell viability counter screen (AID 1346799; calls by dose curve; further: nearly all actives have a fitted effect of over 45% in size; further: potency means the concentration at half of the fitted maximal effect; on activity change, negative = cytotoxicity: on the % scale 0 is the no-effect control and ±100 the full control effect)
In short: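 Cytotoxicity measured by CellTiter-Glo luminescence (30 min, RT) in the same wells as the PR beta-lactamase agonist read. Those HEK293T cells had 16 h compound treatment at 37 C in 2% charcoal-stripped FBS medium.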

[2] = qHTS assay to identify small molecule antagonists of the TGF-beta/Smad signaling pathway - cell viability counter screen (AID 1346824); further: on the % scale 0 is the no-effect control and ±100 the full control effect; nearly all actives have a fitted effect of over 50% in size
In short: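 SBE-bla HEK 293T cells were plated overnight at 37 C, then given compounds in DMSO plus TGF-beta1 (added as 0.25 ng/mL solution) for 5 hr. After the bla read, CellTiter-Glo was added to the same wells and luminescence read after 30 min at room temperature.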

[3] = qHTS assay to identify small molecule agonists of the TGF-beta/Smad signaling pathway - cell viability counter screen (AID 1346829); further: top concentration of the series differs between compounds; on the % scale 0 is the no-effect control and ±100 the full control effect; nearly all actives have a fitted effect of over 45% in size
In short: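 After overnight seating at 37 C and 5% CO2, reporter cells got compounds for 5 hr and FRET substrate for 2 hr; cell viability then came from CellTiter-Glo luminescence.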

[4] = qHTS assay to identify small molecule agonists of the TGF-beta/Smad signaling pathway (AID 1346859; active means well fitted activation curve with a large enough effect in the signal ratio in the repeat runs, not every such curve was filed as active; the % refers to the signal ratio; further: series mostly up to about 77 µM; on the % scale 0 is the no-effect control and ±100 the full control effect)
In short: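 Fluorescence (ex 405 nm; em 460 and 530 nm) was read 2 h after LiveBLAzer FRET substrate at RT. The preceding compound treatment of overnight-plated SBE-bla HEK293T cells lasted 5 h at 37 C.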

[5] = molecular target: Thyrotropin-releasing hormone receptor (Homo sapiens) (UniProt P34981); assay: qHTS assay to identify small molecule antagonists of the thyrotropin-releasing hormone receptor (TRHR) signaling pathway (AID 1346877; active means well fitted inhibition curve with a large enough effect in the repeat runs, not every such curve was filed as active; further: series mostly up to about 51 µM; on the % scale 0 is the no-effect control and ±100 the full control effect)
Sequence of Thyrotropin-releasing hormone receptor (Homo sapiens) (P34981 whole entry, looked up): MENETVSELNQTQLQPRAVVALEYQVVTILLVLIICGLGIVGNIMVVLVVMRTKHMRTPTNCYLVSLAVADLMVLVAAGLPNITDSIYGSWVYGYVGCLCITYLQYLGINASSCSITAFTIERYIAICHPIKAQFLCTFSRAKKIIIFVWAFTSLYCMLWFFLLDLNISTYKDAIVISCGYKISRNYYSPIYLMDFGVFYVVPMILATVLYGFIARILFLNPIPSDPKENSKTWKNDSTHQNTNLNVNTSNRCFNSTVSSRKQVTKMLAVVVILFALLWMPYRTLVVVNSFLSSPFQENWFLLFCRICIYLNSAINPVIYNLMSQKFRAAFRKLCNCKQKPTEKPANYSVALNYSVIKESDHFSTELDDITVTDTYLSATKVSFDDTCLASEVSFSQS
In short: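 Intracellular calcium fluorescence, read kinetically every second over 3 min, reports TRH-evoked signalling in HEK293 cells carrying TRHR. Test compounds were added 5 min ahead of a 1 nM TRH challenge.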

[6] = molecular target: Thyrotropin-releasing hormone receptor (Homo sapiens) (UniProt P34981); assay: qHTS assay to identify small molecule agonists of the thyrotropin-releasing hormone receptor (TRHR) signaling pathway (AID 1346891; calls by dose curve; further: series mostly up to about 58 µM; on the % scale 0 is the no-effect control and ±100 the full control effect)
In short: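 Agonist-mode intracellular calcium readout: kinetic fluorescence over 3 min at 1 s intervals after compound addition to TRHR-HEK293 cells (18 h seeded, 2 h dye-loaded at 37 C). Fifteen concentrations, triplicates.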

[7] = Human pregnane X receptor (PXR) small molecule agonists, qHTS cell viability counter screen (AID 1346977); further: on the % scale 0 is the no-effect control and ±100 the full control effect; nearly all actives have a fitted effect of over 50% in size
In short: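 Same-well viability read: CellTiter-Fluor added after 23 hr compound exposure, fluorescence measured 1 hr later. Cells were PXR-Luc HepG2 seeded at 2,000/well in 5% charcoal-stripped FBS medium, rested 5 hr before dosing at 37 C.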

[8] = Caspase-3/7 induction in HepG2 cells by small molecules, qHTS assay (AID 1346978); further: nearly all actives have a fitted effect of over 15% in size; further: potency means the concentration at half of the fitted maximal effect
In short: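 Wild-type HepG2 cells (2,000/well) were settled 5 h at 37 C, 5% CO2, then exposed to compounds in DMSO for 17 h. Caspase-3/7 activity was read by luminescence 30 min after adding Caspase-Glo 3/7 reagent at room temperature.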

[9] = Caspase-3/7 induction in CHO-K1 cells by small molecules, qHTS cell viability counter screen (AID 1346979); further: nearly all actives have a fitted effect of over 35% in size; further: potency means the concentration at half of the fitted maximal effect
In short: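 Cytotoxicity counter screen: CellTiter-Fluor added to compound-treated wild-type CHO-K1 cells at 16 h (37C, 5% CO2), fluorescence measured 1 h later; same wells as caspase-3/7 measurement.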

[10] = Caspase-3/7 induction in CHO-K1 cells by small molecules, qHTS assay (AID 1346980); further: nearly all actives have a fitted effect of over 15% in size; further: potency means the concentration at half of the fitted maximal effect
In short: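 Wild-type cells were seeded at 1,500 per well and settled 5 hr at 37 C, 5% CO2, then exposed to DMSO-dissolved compounds for 17 hr. Caspase-Glo 3/7 reagent was added, and luminescence was read after 30min at room temperature.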

[11] = Caspase-3/7 induction in HepG2 cells by small molecules, qHTS cell viability counter screen (AID 1346981); further: series mostly up to about 92 µM; on the % scale 0 is the no-effect control and ±100 the full control effect; nearly all actives have a fitted effect of over 30% in size
In short: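 HepG2, WT, 2,000 cells/well; 5 hr pre-incubation 37 C/5% CO2; compound pin-transferred from DMSO; 16 hr exposure; CellTiter-Fluor, 1 hr; fluorescence read.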

[12] = molecular target: Nuclear receptor subfamily 1 group I member 2 (Homo sapiens) (UniProt O75469); assay: Human pregnane X receptor (PXR) small molecule agonists, qHTS assay (AID 1346982); further: on the % scale 0 is the no-effect control and ±100 the full control effect; nearly all actives have a fitted effect of over 35% in size
Sequence of Nuclear receptor subfamily 1 group I member 2 (Homo sapiens) (O75469 whole entry, looked up): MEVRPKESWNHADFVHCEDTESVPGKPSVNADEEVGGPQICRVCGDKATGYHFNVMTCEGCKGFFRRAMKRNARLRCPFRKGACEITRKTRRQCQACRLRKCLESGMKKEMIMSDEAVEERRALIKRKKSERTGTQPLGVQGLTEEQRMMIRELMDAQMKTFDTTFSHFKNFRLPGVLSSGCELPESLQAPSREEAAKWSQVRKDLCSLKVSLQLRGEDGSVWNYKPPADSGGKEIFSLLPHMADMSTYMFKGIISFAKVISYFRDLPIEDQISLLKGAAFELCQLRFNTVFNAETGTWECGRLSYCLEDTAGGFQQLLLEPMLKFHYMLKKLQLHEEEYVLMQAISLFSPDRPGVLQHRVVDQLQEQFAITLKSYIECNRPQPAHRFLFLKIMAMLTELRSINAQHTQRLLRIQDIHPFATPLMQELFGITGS
In short: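 Luciferase signal from ONE-Glo (30 min, room temperature) measured activation of hPXR-driven CYP3A4 reporter expression in PXR-Luc HepG2 cells treated with compounds for 24 hr at 37 C.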

[13] = molecular target: Cytochrome P450 2D6 (Homo sapiens) (UniProt P10635); assay: Cytochrome P450 Family 2 Subfamily D Member 6 (CYP2D6) small molecule antagonists: luciferase reporter qHTS assay (AID 1671196); further: series mostly up to about 120 µM; on the % scale 0 is the no-effect control and ±100 the full control effect; nearly all actives have a fitted effect of over 50% in size
Sequence of Cytochrome P450 2D6 (Homo sapiens) (P10635 whole entry, looked up): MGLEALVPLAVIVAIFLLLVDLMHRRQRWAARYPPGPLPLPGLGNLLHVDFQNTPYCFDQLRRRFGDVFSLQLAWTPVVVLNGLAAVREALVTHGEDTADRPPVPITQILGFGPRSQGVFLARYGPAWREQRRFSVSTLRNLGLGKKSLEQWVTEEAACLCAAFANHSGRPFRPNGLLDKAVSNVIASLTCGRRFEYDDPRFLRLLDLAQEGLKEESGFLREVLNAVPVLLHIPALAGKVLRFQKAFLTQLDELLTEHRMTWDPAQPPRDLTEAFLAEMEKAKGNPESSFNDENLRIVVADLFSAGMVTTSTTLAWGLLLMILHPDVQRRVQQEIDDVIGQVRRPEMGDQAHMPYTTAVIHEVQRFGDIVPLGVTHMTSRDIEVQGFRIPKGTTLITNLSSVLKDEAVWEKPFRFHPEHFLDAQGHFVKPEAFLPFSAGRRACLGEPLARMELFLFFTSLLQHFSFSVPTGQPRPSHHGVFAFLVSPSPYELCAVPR
In short: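 Read-out is luminescence from luciferin formed by CYP2D6 turnover of a proluciferin substrate, recorded as relative luminescence units. Reactions ran 1 h at room temperature after NADPH regeneration solution was added.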

[14] = molecular target: Cytochrome P450 2C19 (Homo sapiens) (UniProt P33261); assay: Cytochrome P450 Family 2 Subfamily C Member 19 (CYP2C19) small molecule antagonists: luciferase reporter qHTS assay (AID 1671197); further: series mostly up to about 120 µM; on the % scale 0 is the no-effect control and ±100 the full control effect; nearly all actives have a fitted effect of over 65% in size
Sequence of Cytochrome P450 2C19 (Homo sapiens) (P33261 whole entry, looked up): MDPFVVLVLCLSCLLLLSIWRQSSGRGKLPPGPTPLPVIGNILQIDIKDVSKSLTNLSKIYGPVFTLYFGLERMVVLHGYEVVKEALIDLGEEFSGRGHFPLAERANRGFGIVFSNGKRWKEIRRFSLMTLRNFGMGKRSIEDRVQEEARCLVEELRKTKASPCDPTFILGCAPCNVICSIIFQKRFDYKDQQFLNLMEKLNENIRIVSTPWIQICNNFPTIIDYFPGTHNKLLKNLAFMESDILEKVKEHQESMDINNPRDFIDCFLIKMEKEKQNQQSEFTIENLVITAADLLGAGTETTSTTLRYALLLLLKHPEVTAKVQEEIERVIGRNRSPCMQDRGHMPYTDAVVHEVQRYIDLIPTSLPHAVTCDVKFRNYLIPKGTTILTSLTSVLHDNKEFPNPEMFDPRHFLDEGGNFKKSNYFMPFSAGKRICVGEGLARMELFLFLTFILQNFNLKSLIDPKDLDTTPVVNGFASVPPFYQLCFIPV
In short: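 Inhibition of CYP2C19 was scored from loss of luminescence in a P450-Glo proluciferin substrate assay, NADPH-started and run 1 h at 37C, with ketoconazole as positive control.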

[15] = molecular target: Cytochrome P450 2C9 (Homo sapiens) (UniProt P11712); assay: Cytochrome P450 Family 2 Subfamily C Member 9 (CYP2C9) small molecule antagonists: luciferase reporter qHTS assay (AID 1671198); further: series mostly up to about 120 µM; on the % scale 0 is the no-effect control and ±100 the full control effect; nearly all actives have a fitted effect of over 50% in size
Sequence of Cytochrome P450 2C9 (Homo sapiens) (P11712 whole entry, looked up): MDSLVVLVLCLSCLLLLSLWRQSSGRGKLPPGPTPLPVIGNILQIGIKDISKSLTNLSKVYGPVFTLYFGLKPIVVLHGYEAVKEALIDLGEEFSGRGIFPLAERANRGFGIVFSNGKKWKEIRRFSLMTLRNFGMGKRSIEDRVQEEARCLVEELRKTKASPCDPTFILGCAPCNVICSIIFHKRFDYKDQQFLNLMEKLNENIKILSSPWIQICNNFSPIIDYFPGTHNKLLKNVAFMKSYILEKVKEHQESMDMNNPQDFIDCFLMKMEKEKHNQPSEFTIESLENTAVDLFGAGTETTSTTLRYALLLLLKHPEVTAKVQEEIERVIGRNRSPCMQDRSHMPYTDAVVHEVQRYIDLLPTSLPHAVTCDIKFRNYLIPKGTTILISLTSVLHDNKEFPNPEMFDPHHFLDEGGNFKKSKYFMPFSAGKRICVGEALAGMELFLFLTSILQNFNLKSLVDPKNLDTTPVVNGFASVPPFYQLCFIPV
In short: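 CYP2C9 activity was measured with a P450-Glo proluciferin substrate. Enzyme–substrate mix was held with compound for 10 min at room temperature, then NADPH regeneration solution was added for 1 h at 37C. Luciferin product was read as luminescence.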

[16] = molecular target: Voltage-gated inwardly rectifying potassium channel KCNH2 (Homo sapiens) (UniProt Q12809); assay: Human Ether-a-go-go-Related Gene (hERG) channel small molecule antagonists: fluorescence cell-based qHTS assay (AID 1671200)
Sequence of Voltage-gated inwardly rectifying potassium channel KCNH2 (Homo sapiens) (Q12809 whole entry, looked up): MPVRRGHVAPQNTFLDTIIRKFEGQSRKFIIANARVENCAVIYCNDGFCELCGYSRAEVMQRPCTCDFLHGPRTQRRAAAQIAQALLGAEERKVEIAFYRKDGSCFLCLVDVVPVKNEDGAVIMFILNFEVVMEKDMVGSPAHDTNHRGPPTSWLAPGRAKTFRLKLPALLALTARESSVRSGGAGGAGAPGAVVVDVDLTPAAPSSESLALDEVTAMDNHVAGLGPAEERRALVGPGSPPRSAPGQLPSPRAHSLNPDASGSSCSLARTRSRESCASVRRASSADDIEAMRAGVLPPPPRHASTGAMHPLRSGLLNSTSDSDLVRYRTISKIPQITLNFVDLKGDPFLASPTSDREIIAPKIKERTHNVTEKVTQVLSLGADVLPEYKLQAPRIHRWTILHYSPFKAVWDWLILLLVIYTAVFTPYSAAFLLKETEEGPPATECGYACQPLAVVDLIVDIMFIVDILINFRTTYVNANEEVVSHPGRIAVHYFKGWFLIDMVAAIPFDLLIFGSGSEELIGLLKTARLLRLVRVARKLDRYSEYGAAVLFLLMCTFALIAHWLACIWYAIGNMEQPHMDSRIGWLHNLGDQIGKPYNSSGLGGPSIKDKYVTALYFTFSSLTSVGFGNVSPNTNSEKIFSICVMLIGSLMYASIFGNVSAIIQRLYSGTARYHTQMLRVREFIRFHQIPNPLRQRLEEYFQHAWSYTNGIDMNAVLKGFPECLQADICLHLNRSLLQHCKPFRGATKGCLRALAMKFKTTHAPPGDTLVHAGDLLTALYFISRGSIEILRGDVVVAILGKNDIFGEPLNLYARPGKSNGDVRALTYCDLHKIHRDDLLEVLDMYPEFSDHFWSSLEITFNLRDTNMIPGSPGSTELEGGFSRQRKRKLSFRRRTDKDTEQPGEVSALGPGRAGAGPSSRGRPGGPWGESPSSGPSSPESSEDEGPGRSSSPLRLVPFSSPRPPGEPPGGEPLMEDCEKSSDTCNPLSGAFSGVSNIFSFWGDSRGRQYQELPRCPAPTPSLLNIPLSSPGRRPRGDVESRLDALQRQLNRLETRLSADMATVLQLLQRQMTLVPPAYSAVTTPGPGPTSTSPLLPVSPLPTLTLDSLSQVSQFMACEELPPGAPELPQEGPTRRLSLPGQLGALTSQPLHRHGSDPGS
In short: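 Thallium flux as potassium surrogate: FluxOR II dye loaded 1 h at room temperature into hERG-expressing U2OS cells, then stimulus buffer added after 10 min. Kinetic 480 nm excitation/540 nm emission read, 2 min.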

[17] = molecular target: Cytochrome P450 1A2 (Homo sapiens) (UniProt P05177); assay: Cytochrome P450 Family 1 Subfamily A Member 2 (CYP1A2) small molecule antagonists: luciferase reporter qHTS assay (AID 1671199); further: nearly all actives have a fitted effect of over 50% in size; further: potency means the concentration at half of the fitted maximal effect
Sequence of Cytochrome P450 1A2 (Homo sapiens) (P05177 whole entry, looked up): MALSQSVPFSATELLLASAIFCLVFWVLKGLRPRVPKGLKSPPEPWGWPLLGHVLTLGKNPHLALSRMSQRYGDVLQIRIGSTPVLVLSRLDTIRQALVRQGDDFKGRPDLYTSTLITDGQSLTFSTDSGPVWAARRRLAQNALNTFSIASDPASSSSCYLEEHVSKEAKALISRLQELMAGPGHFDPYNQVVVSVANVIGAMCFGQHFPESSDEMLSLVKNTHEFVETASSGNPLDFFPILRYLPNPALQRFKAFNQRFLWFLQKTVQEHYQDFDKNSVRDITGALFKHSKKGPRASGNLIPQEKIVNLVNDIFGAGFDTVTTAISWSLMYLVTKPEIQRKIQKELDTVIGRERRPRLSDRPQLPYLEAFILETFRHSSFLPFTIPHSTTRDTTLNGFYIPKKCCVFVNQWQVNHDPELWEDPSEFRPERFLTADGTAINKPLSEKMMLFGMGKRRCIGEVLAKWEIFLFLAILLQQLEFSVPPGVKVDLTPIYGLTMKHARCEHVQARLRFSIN
In short: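 P450-Glo CYP1A2, 1536-well qHTS: enzyme/proluciferin substrate + cpd (DMSO), 10 min RT; NADPH regen, 1 h RT; detection reagent, 20 min; luminescence, RLU.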

[18] = molecular target: Nuclear receptor subfamily 1 group I member 2 (Homo sapiens) (UniProt O75469); assay: CYP3A4 induction through human pregnane X receptor (PXR) by small molecules, qHTS assay (AID 1346984); further: potency means the concentration at half of the fitted maximal effect; nearly all actives have a fitted effect of over 40% in size
In short: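 Luminescence readout: luciferase signal after One-Glo (30 min, room temperature), following 3 h at 37C with 3uM final Luciferin-IPA P450 substrate. Cells were DPX-2 (HepG2, PXR/CYP3A4-luc co-transfected) dosed for 24 h.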

[19] = molecular target: Nuclear receptor subfamily 1 group I member 2 (Homo sapiens) (UniProt O75469); assay: Human pregnane X receptor (PXR) activation by small molecules, qHTS assay (AID 1346985); further: on the % scale 0 is the no-effect control and ±100 the full control effect; nearly all actives have a fitted effect of over 40% in size
In short: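 DPX-2 cells (HepG2 co-transfected with a PXR response element and a CYP3A4-promoter luciferase construct) were seeded at 2,000 per well, rested 5 hr at 37C, then exposed to DMSO-dissolved compounds for 24 hr. Activation was read as luciferase luminescence.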

O=c1cc[nH]cc1
inactive: Potency [1] | Potency [2] | Potency [3] | outcome [4] | Potency [5] | Potency [6] | Potency [7] | Potency [8] | Potency [9] | Potency [10] | Potency [11] | Potency [12] | Potency [13] | Potency [14] | Potency [15] | Potency [16]

CCOC=C(C(=O)OCC)C(=O)OCC
inactive: Potency [1] | Potency [2] | Potency [3] | outcome [4] | Potency [5] | Potency [6] | Potency [7] | Potency [8] | Potency [9] | Potency [10] | Potency [11] | Potency [12] | Potency [13] | Potency [14] | Potency [15] | Potency [17] | Potency [16]

COc1cc(C(C)C)ccc1C
inactive: activity change, negative = cytotoxicity [1] -8.49% [at 19 µM] | viability change, negative = cytotoxic [2] -0.209% [at 15.8 µM] | activity change, negative = cytotoxicity [3] 6.13% [at 15.8 µM] | activation [4] 5.38% [at 15.8 µM] | activity, negative = inhibition [5] -0.302% [at 10.5 µM] | activation [6] 0.0321% [at 11.8 µM] | activity change, negative = cytotoxicity [7] 1.46% [at 19 µM] | caspase activation [8] 0.0291% [at 19 µM] | activity change, negative = cytotoxicity [9] -7.98% [at 19 µM] | caspase-3/7 activation [10] -1.8% [at 19 µM] | activity change, negative = cytotoxicity [11] -0.801% [at 19 µM] | activation [12] -14.1% [at 19 µM] | activity change, negative = inhibition [13] -6.69% [at 23.6 µM] | activity change, negative = inhibition [14] -21% [at 23.6 µM] | activity change, negative = inhibition [15] -6.13% [at 23.6 µM] | activity change, negative = inhibition [17] -17.4% [at 23.6 µM] | activity change, negative = inhibition [16] -1.11% [at 15.8 µM]

Cc1cccc(C)c1C
inactive: Potency [1] | Potency [2] | Potency [3] | outcome [4] | Potency [5] | Potency [6] | Potency [7] | Potency [8] | Potency [9] | Potency [10] | Potency [11] | Potency [12] | Potency [13] | Potency [14] | Potency [15] | Potency [16]

O=C(O)C[C@H](O)C[C@H](O)/C=C/c1c(C2CC2)nc2ccccc2c1-c1ccc(F)cc1
inactive: viability change, negative = cytotoxic [2] 0.256% [at 15.8 µM] | activity change, negative = cytotoxicity [3] 3.76% [at 15.8 µM] | activation [4] -0.423% [at 15.8 µM] | activity, negative = inhibition [5] 1.91% [at 10.5 µM] | activation [6] -0.474% [at 11.8 µM] | activity change, negative = cytotoxicity [7] -7.27% [at 19 µM] | activity change, negative = cytotoxicity [11] -8.1% [at 19 µM] | activation [12] 12.4% [at 19 µM] | Potency [19] | activity change, negative = inhibition [13] -0.811% [at 23.6 µM] | activity change, negative = inhibition [14] 11.6% [at 23.6 µM] | activity change, negative = inhibition [17] -11.8% [at 23.6 µM]
active: Potency [1] 0.651 µM | Potency [8] 10.3 µM | Potency [10] 5.8 µM | Potency [18] 14.1 µM

Nc1cc([N+](=O)[O-])ccc1Cl
inactive: Potency [1] | Potency [2] | Potency [3] | outcome [4] | Potency [7] | Potency [8] | Potency [9] | Potency [10] | Potency [11] | Potency [12] | Potency [13] | Potency [16]
active: Potency [17] 17.8 µM

O=C(O)CN(CCCN(CC(=O)O)CC(=O)O)CC(=O)O
active: Potency [9] 11.6 µM
inactive: activity change, negative = cytotoxicity [1] -13.8% [at 19 µM] | viability change, negative = cytotoxic [2] 5.13% [at 15.8 µM] | activity change, negative = cytotoxicity [3] -5.77% [at 15.8 µM] | activation [4] 0.66% [at 15.8 µM] | activity, negative = inhibition [5] -1.06% [at 10.5 µM] | activation [6] 0.0527% [at 11.8 µM] | caspase activation [8] 0.754% [at 19 µM] | caspase-3/7 activation [10] 5.17% [at 19 µM] | activity change, negative = cytotoxicity [11] -12.2% [at 19 µM] | activation [12] 1.69% [at 19 µM] | activity change, negative = inhibition [13] 2.09% [at 23.6 µM] | activity change, negative = inhibition [14] -5.87% [at 23.6 µM] | activity change, negative = inhibition [15] -3.48% [at 23.6 µM] | activity change, negative = inhibition [17] -0.26% [at 23.6 µM]

NC(=O)c1ccccc1Cl
inactive: Potency [1] | Potency [2] | Potency [3] | outcome [4] | Potency [7] | Potency [8] | Potency [9] | Potency [10] | Potency [11] | Potency [12] | Potency [13] | Potency [15] | Potency [17] | Potency [16]
